Bioassay records: PubChem BioAssay, The Scripps Research Institute Molecular Screening Center
A selection: hits, their analogues and other compounds. The true share with any hit is near 5.7%.
AHR act: activators of human aryl hydrocarbon receptor | 2.5% of 320,000 active | AHR-responsive luciferase reporter cells, luminescence | activation, % at 5 µM | P35869; in the data active = activation above about 47%;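 note: 0% = vehicle wells and 100% = reference agonist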
hgDAF-12 ag: agonists of H. glycines DAF-12 nuclear receptor; HEK293 GAL4-hgDAF12 UAS-luciferase reporter, agonist luminescence; normalized to butyrate control; activation, % at 6.8 µM; 1.8% of 370,000 active; AID 687014;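 active = activation above a cutoff set at the mean of all screened compounds plus 3 SD, cut at about 10% in these data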;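 note: 0% = DMSO wells and 100% = sodium butyrate wells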
hcDAF-12 act: activates DAF-12 receptor from parasite H. contortus. 1.4% of 370,000 active. AID 652067. HEK293 hcDAF-12 lit1-tk-luc reporter, luminescence; 0% DMSO, 100% Δ7-dafachronic acid. activation, % at 6.8 µM;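 active = activation above the mean of all tested compounds plus 3 SD, cut at about 5.5% in these data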;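 note: 100% = response to 3 µM Δ7-dafachronic acid high control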
DAX1 inh-1: inhibits human nuclear receptor DAX1 | AID 504766 | P51843 | 0.99% of 340,000 active | inhibition, % at 6.75 µM | HEK293 Gal4-DAX1 luciferase reporter, luminescence;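 active = inhibition above the mean over all tested compounds plus 3 SD, cut at about 4.2% in these data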;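 note: 0% = DAX1-transfected cells with DMSO and 100% = empty-vector control cells with DMSO; inhibition shows as a rise in luminescence from relieved DAX1 repression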
DAX1 inh-2: blocks DAX1 repression of SF-1 activated StAR promoter. inhibition, % at 6.8 µM. 1.1% of 370,000 active. AID 652010. HEK293T StAR-luciferase reporter, SF-1/DAX-1 repression relief;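 active = inhibition above the mean over all tested compounds plus 3 SD, cut at about 3.6% in these data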;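 note: 0% = DAX-1 cells with DMSO and 100% = cells lacking DAX-1 with DMSO; higher inhibition means more luminescence from relief of DAX-1 repression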
ssDAF-12 act: activators of S. stercoralis DAF-12 nuclear receptor; HEK293 ssDAF-12/GRIP1 lit1-tk-luc reporter, luminescence; % of 3 µM dafachronic acid response; activation, % at 6.8 µM; 1% of 370,000 active;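 active = activation above the mean over all tested compounds plus 3 SD, cut at about 0.9% in these data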;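 note: 0% = DMSO-only wells and 100% = 3 µM delta7-dafachronic acid wells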
AHR act confirm: confirmation of human aryl hydrocarbon receptor activators | activation, % at 9 µM | shares compounds with AHR act | 87% of 2,300 active | human cells, AHR-responsive luciferase reporter, luminescence | AID 2845; in the data active = activation above about 49%;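 note: HepG2 hepatoma cells carrying a DRE-driven firefly luciferase reporter; 0% = vehicle wells and 100% = reference agonist wells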
PXR counter: activates human PXR in AHR activator counter-screen. shares compounds with AHR act. cell-based PXR reporter, luciferase luminescence. activation, % at 11.6 µM. 88% of 2,300 active; in the data active = activation above about 11%;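 note: human hepatoma DPX-2 cells expressing full-length human PXR; 0% = DMSO and 100% = reference agonist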
Target sequence (O75469 whole entry, looked up): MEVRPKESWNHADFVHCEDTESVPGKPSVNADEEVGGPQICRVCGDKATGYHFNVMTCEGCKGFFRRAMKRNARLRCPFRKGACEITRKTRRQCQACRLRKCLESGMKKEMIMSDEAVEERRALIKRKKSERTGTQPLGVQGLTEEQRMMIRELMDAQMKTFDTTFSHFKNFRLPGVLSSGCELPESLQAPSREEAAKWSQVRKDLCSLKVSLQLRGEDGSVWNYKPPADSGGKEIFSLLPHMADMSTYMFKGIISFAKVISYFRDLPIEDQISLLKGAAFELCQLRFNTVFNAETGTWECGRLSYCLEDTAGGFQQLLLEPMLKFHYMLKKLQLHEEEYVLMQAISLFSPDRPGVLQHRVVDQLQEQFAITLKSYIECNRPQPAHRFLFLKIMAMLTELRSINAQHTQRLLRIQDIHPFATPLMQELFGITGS
Active calls of the source: *; · = not tested or not shown.

SMILES	AHR act	hgDAF-12 ag	hcDAF-12 act	DAX1 inh-1	DAX1 inh-2	ssDAF-12 act	AHR act confirm	PXR counter
Cc1nc(C)c(-c2csc(Nc3ccccn3)n2)s1	83*	6	4	-1	0	0	23	35*
Cc1cc2nc(C)n3c4ccccc4nc3n2n1	85*	3	3	-1	1	0	127*	13*
COc1cc(NC(=O)c2csc(N)n2)cc(C(=O)Nc2cccc(C(F)(F)F)c2)c1	85*	1	1	-3	-5	-1	91*	32*
COc1ccc(-c2cnc3ccccc3n2)cc1NC(=O)CNC(=O)c1ccccc1	117*	6	2	1	3	1.2*	35	42*
CCCc1nc(NCc2ccncc2)c2nnn(Cc3ccccc3F)c2n1	81*	-3	-2	-1	-1	-1	61*	116*
Cc1nc2ccccc2n1CCc1ccccc1	1	0	-1	0	-1	-2	·	·
Cc1cc(OCCCn2ccnc2)cc(C)c1Cl	41	-1	-3	-1	0	-1	·	·
CCCCCCNc1nc(-c2ccc(OC)cc2)c(CCC(=O)O)s1	41	2	-1	0	0	-1	·	·
CNC(=O)c1[nH]cnc1C(=O)Nc1ccc(Cl)cc1	121*	3	3	0	0	1	172*	35*
Cc1nc(SCC(=O)Nc2ccc(C)c(F)c2)c2oc3ccccc3c2n1	3	-1	0	0	0	-1	·	·
COc1cc(NC(=O)c2ccccc2)c(OC)cc1NC(=O)CN1CCCCC1	83*	-3	-2	0	-1	-2	96*	23*
O=C(O)C1C2CCC(O2)C1C(=O)Nc1ccc(F)cc1 (centres undefined)	-1	0	1	-1	0	-1	·	·
Cn1/c(=N/NC(=O)c2cccc(OC(F)F)c2)sc2ccccc21	118*	6	2	3	0	-1	110*	119*
CCn1c(=O)cc(OCC(=O)NC2CC2)c2ccccc21	97*	0	1	1	1	-1	84*	25*
Cc1cccc(C(=O)Nc2cc(=O)n(C)c(=O)n2C)c1	6	0	-1	1	1	-1	·	·
Cc1cc(Cl)cc2c(N=Nc3ccccc3C(=O)O)c(O)[nH]c12	8	-2	-1	-1	0	-1	·	·
CC(C)Cc1nc(SCc2cccnc2)c2c(=O)n(C)c(=O)n(C)c2n1	18	2	0	0	0	-1	·	·
COc1cccc(C2c3c(oc4ccccc4c3=O)C(=O)N2c2ccccn2)c1 (centres undefined)	0	0	-1	4	0	-2	·	·
CCN(/N=C/c1ccc(Cl)cc1)c1cc(=O)n(C)c(=O)[nH]1	121*	-2	-3	-1	-1	-1	71*	·
CCOC(=O)N1CCC(NC(=O)C2CCCN2C(=O)OCc2ccccc2)CC1 (centres undefined)	0	-3	0	-1	-1	-1	·	·
Nc1nc(-c2ccccc2)cc(-c2ccccc2O)n1	82*	9	3	-1	0	-1	174*	22*
Cn1c2c(c(=O)n(C)c1=O)[C@@]1(C(=O)Nc3ccccc31)C(C#N)=C(N)O2	11	-4	2	-1	0	-1	·	·
COc1ccccc1NC(=O)NNC(=O)c1ccc2ccccc2c1	·	-2	-1	0	-1	-1	·	·
Cc1cc(C)c2oc(-c3cccc(N)c3)nc2c1	79*	10	3	3	1	0	128*	15*
O=C(NCc1ccc2c(c1)OCO2)Nc1cccc(Cl)c1	30	5	0	1	0	-1	·	·
SMILES	AHR act	hgDAF-12 ag	hcDAF-12 act	DAX1 inh-1	DAX1 inh-2	ssDAF-12 act	AHR act confirm	PXR counter
COc1ccc(C)c2sc(NC(=O)C3=COCCO3)nc12	84*	6	0	-1	1	0	66*	19*
CCOc1ccc(NC(=O)CNC(=O)COc2ccccc2)cc1	121*	2	2	0	-1	-1	15	11*
C/C(=N\NC(=O)C(=O)Nc1cc(Cl)ccc1Cl)c1ccncc1	89*	-2	-1	-1	0	-1	1	10
CC(=O)N(/N=C1\Sc2ccccc2C1=O)c1ccccc1C	90*	4	5	2	2	0	76*	19*
Cn1c(SCC(=O)NCc2ccccc2)nc2c([nH]c3ccccc32)c1=O	84*	·	·	·	·	·	97*	126*
O=C(Nc1ccc(Cl)cc1)c1ccc2c(=O)n3c(nc2c1)CCCCC3	7	0	-4	-1	-1	-2	·	·
CCOC(=O)c1oc2ccccc2c1N	82*	6	0	2	0	0	122*	·
COC(=O)CSc1nnc(NC(=O)/C=C\c2ccc3c(c2)OCO3)s1	4	-3	-1	0	0	-1	·	·
CCCCOc1ccc(C(=O)Nc2ccc(SC(F)F)cc2)cc1OC	15	-1	-1	0	0	-2	·	·
O=C(c1ccco1)N1CCN(c2ccc(S(=O)(=O)N3CCCC3)cc2)CC1	-1	1	0	-1	-1	-1	·	·
COc1ccc(N2CCN(c3cc(C)c4cccc(C)c4n3)CC2)cc1	129*	0	0	0	0	-1	95*	13*
Fc1ccc(/C=N/NC(=S)Nc2cccnc2)cc1F	99*	4	-1	0	0	-2	92*	14*
COc1ccc(NC(=O)c2ccco2)cc1NC(=O)c1ccc(C)cc1	93*	1	0	-2	0	-1	106*	13*
Cc1ccc(/C=C/C(=O)Nc2cccc3cccnc23)o1	15	1	3	-1	0	0	·	·
COCCOC(=O)c1[nH]c2c(c1C)C(=O)CC(c1ccccc1)C2 (centres undefined)	115*	·	·	2	·	·	56*	124*
Cn1ncc([N+](=O)[O-])c1C(=O)Nc1ccccc1C(=O)O	1	-3	1	-1	0	-1	·	·
Cc1c(NS(=O)(=O)c2cc(C(=O)NCc3ccco3)cc(Cl)c2Cl)c(=O)n(-c2ccccc2)n1C	97*	0	0	-1	-1	0	102*	201*
COc1cc(NC(=O)c2cccs2)c(OC)cc1NC(=O)c1ccco1	94*	-3	-1	-2	0	-2	117*	10*
Cc1nnsc1-c1c(C(=O)N2CCOCC2)c(C)nn1-c1ccccc1	0	1	0	0	0	-1	·	·
